In the library only some 1.5% were active in any assay of this set; here they are far more common.
Phagocyt inh = blocks phagocytosis by macrophages; J774A.1 macrophage IgG-bead phagocytosis, imaging; inhibition, % at 5 µM; hit rate 0.07% among 110,000; AID 1029;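 active = inhibition above the mean of the plate negative controls plus 5 SD, cut at about 13% in these data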;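 also: phagocytic index as fraction of beads internalized from green versus red external bead signal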
MRP resist rev = compounds reversing MRP-mediated drug resistance. H69AR cells + 2 uM doxorubicin, CellTiter-Glo, 72 h. differential viability (reversal), % at 10 µM. hit rate 0.04% among 85,000. AID 602;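 active = viability drop by adding the cancer drug above about 55%, with treated viability meeting a 40% cutoff, limit read from the data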;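 also: larger differential means the compound sensitizes cells more to doxorubicin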
MRP-1 activ = activates MRP-1; H69AR cells + doxorubicin, viability rescue, CellTiter-Glo; viability increase, % at 10 µM; hit rate 0.61% among 140,000; AID 799;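 active = viability gain under doxorubicin at or above a set limit, the compound median plus 3 SD, cut at about 4.7% in these data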;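 also: MRP-1 overexpressing cells given doxorubicin 25 µM after compound pretreatment; 18-22 h compound pretreatment then 72 h with doxorubicin before readout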
FAK inh = FAK (human) kinase inhibition. Q05397. biochemical FAK kinase activity assay. inhibition, %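 (tested at 7 µM)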. hit rate 0.84% among 97,000. AID 727
CD11b adhes inh = CD11b/CD18-fibrinogen binding inhibition; inhibition, % at 10 µM; hit rate 0.54% among 93,000; AID 1497; K562 CD11b/CD18 adhesion to fibrinogen, ATPlite luminescence; Mn2+ added to activate the integrin;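 active = primary inhibition of 50% or more at 10 µM, then 40% or more on retest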
Mac1 fbg enh = CD11b/CD18-fibrinogen binding enhancement | K562 CD11b/CD18 adhesion to fibrinogen, ATPlite luminescence | activation, % at 10 µM | hit rate 0.07% among 93,000;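 active = 10 µM primary screen giving 50% or more activity, confirmed by 40% or more on retest at that dose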
FAK inh conf = FAK (human) inhibition confirmed; shares compounds with FAK inh; FAK kinase biochemical inhibition assay; inhibition, % at 7 µM; hit rate 28% among 750
Large screens that a line does not name were inactive (follow-up assays come after a bar, where shown). Rule as the data show it, unless noted: active = inhibition above about 19%; inactive = the rest.

O=S(=O)(c1ccccc1)N1C2CCC1CC(O)(c1cccnc1)C2 (centres undefined)	none
CCCN1CCCc2cc(CN)ccc21	FAK inh 24 | FAK inh conf inactive
CCN(CC)C(=O)CSc1nc2ccc(NC(=O)CSc3nnc(N)s3)cc2s1	FAK inh 21 (no result: Phagocyt inh, MRP resist rev, CD11b adhes inh, Mac1 fbg enh) | FAK inh conf inactive
Clc1ccc2[nH]c3c(NCC4CCCO4)ncnc3c2c1 (centres undefined)	FAK inh 22 | FAK inh conf inactive
O=C(Nc1ccc2c(c1)OCCO2)c1ccc(NC(=O)C2CCCO2)cc1 (centres undefined)	none (no result: MRP resist rev)
O=C(NNc1ccccc1[N+](=O)[O-])Nc1ccccc1	FAK inh 21 (no result: MRP resist rev) | FAK inh conf inactive
COc1cccc(C(=O)NC2CC3CCCC(C2)N3CC(=O)Nc2ccc(N(C)C)cc2)c1 (centres undefined)	none (no result: Phagocyt inh, CD11b adhes inh, Mac1 fbg enh)
COc1cccc(/C=N/NC(=O)C(=O)N2CCCC2)c1OC	none (no result: MRP resist rev)
CCOC(=O)C1CCN(Cc2cnc(Oc3ccc(N)cc3)s2)CC1	none (no result: MRP resist rev)
COc1ccc(C2CC(c3cccc(Cl)c3)n3nc(N)nc3N2)cc1 (centres undefined)	none (no result: FAK inh)
c1ccc(CNc2ncnc3sc4c(c23)CCC4)nc1	FAK inh 20 | FAK inh conf inactive
Cc1nnc(NCc2ccncc2)c2ccccc12	FAK inh 23 (no result: Phagocyt inh, CD11b adhes inh, Mac1 fbg enh) | FAK inh conf inactive
O=C(Cc1ccccc1)Nc1ccc(N2CCCC2)cc1	FAK inh 30 | FAK inh conf inactive
Cc1ccc(-c2nc(NC(=O)CSc3cc(C)c4ccccc4n3)ns2)cc1	none (no result: Phagocyt inh, MRP resist rev, FAK inh, CD11b adhes inh, Mac1 fbg enh)
CN1CCCc2cc(C=O)ccc21	none (no result: Phagocyt inh, CD11b adhes inh, Mac1 fbg enh)
N#Cc1ccccc1NC(=O)c1ccc(-c2ccccc2Cl)o1	none
COc1ccc(OC)c(NC(=O)CSc2nnc(N)s2)c1	none
O=C(NCC(c1cccs1)N1CCOCC1)c1ccccc1NS(=O)(=O)c1ccc(Br)cc1 (centres undefined)	none (no result: MRP resist rev, FAK inh, CD11b adhes inh, Mac1 fbg enh)
CC(C)OCCCn1c(=N)c(C(N)=S)cc2c(=O)n3ccccc3nc21	FAK inh 32 | FAK inh conf inactive
CCOC(=O)c1cnc2c(C)c(C)ccc2c1Nc1ccc(S(=O)(=O)Nc2ncccn2)cc1	none (no result: MRP resist rev, FAK inh)
CN(C)C(=O)N1CCN(C(=O)N2CCOCC2)CC1	none (no result: Phagocyt inh, CD11b adhes inh, Mac1 fbg enh)
Cn1c(SCC(=O)Nc2ccc3nc(SCC(=O)N4CCCC4)sc3c2)nnc1-c1ccc(N)cc1	FAK inh 31 (no result: MRP resist rev) | FAK inh conf 32
Oc1ccc2ccccc2c1C=Nc1ccc(N2CCOCC2)cc1	FAK inh 46 | FAK inh conf 49
CCOc1ccccc1NC(=O)CCSc1nc2n[nH]c(C)c2c(=N)n1-c1ccccc1Cl	none (no result: Phagocyt inh, FAK inh)
O=C1c2ccccc2S(=O)(=O)N1CC1CC(c2ccccc2)=NO1 (centres undefined)	none
Nc1nc(Nc2ccccc2)nc2ccccc12	none
CCOc1ccc(C(=O)Nc2cccc(-c3cc4ccccc4oc3=O)c2)cc1[N+](=O)[O-]	FAK inh 30 (no result: Phagocyt inh, MRP resist rev, CD11b adhes inh, Mac1 fbg enh) | FAK inh conf inactive
O=C(N/C=N/OCc1ccc(Cl)cc1Cl)NOCc1ncc(C(F)(F)F)cc1Cl	none
CCOc1ccc(-c2nnc3sc(COc4ccc(Cl)cc4)nn23)cc1	FAK inh 21 | FAK inh conf inactive
Cc1noc(/C=C/N(C)C)c1S(=O)(=O)N1CCCC(C(=O)N2CCCCC2)C1 (centres undefined)	none
COc1cccc(C(=O)NC2CC3CCCC(C2)N3CC(=O)Nc2ccccc2)c1 (centres undefined)	FAK inh 22 (no result: Phagocyt inh, CD11b adhes inh, Mac1 fbg enh) | FAK inh conf inactive
CCOc1ccccc1NC(=O)c1ccc(OCC)c([N+](=O)[O-])c1	none (no result: MRP resist rev, FAK inh, CD11b adhes inh, Mac1 fbg enh)
Cn1c(SCC(=O)Nc2ccc3nc(SCC(=O)NC4CC4)sc3c2)nnc1-c1ccccc1	none (no result: MRP resist rev, FAK inh)
Cc1ccccc1-n1c(SCc2ccccn2)nc2n[nH]c(C)c2c1=N	FAK inh 30 (no result: MRP resist rev) | FAK inh conf inactive
Cn1nc(-c2ccccc2)c(C(=O)Nc2ccc(C(F)(F)F)cc2)c1Cl	none (no result: MRP resist rev)
Cc1[nH]c2ccccc2c1/C=C(\C#N)S(=O)(=O)c1ccccc1	none
O=C(Nc1ccc(N2CCCC2)cc1)C(c1ccccc1)c1ccccc1	FAK inh 46 | FAK inh conf 29
Cn1c(=O)c2c(nc(CN3CCN(c4ccccc4)CC3)n2Cc2ccccc2Cl)n(C)c1=O	none
COC(=O)c1c(C)[nH]c(O)c1C=Nc1ccc(C(C)C)cc1	FAK inh 29 (no result: Phagocyt inh, MRP resist rev, CD11b adhes inh, Mac1 fbg enh) | FAK inh conf inactive
O=C1Cc2ccccc2C(=O)N1Cc1ccccc1	FAK inh 54 | FAK inh conf 28
CN=C1S/C(=C\c2cc(C)n(-c3ccccc3F)c2C)C(=O)N1C	MRP-1 activ 5.9, FAK inh 21 (no result: MRP resist rev) | FAK inh conf inactive
O=C(Cc1ccccc1)NCC(=O)N1CCCCCC1	none
